Source: PubChem BioAssay AID1159580 (chemical genetic matrix, 2015)
Several values for one entry are separate records, joined by “and”; a condition that tells them apart may be missing. Equal entries are not always repeated. Hit rate of the full screen: of about 5,500 compounds, about 2,000 (36%) were called active. Another 18% or so got no clear call; they are omitted. Rule as the data show it: active = normalized growth mostly below about 0.91 (no sharp cut-off); inconclusive = no clear call, values can overlap the other calls; inactive = mostly above about 0.92. The list shows a part of the results.

Assay: chemical genetic growth profiling, strain panel (AID 1159580);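 also: tested at 20 µM; growth read once vehicle control cultures reached saturation at 30 °C; 1 = growth at the plate median or of vehicle wells; lower values mean less growth of the strain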
Conditions: S. cerevisiae deletion strains, growth OD

Measured: normalized growth

COc1ccc2c(C)cc(=O)oc2c1
inactive: locus YAL013W, strain DEP1, active compounds read low 1.02 | locus YAL021C, strain ccr4, active compounds read low 0.979 | locus YAL026C, strain drs2, active compounds read low 0.989 | locus YAL030W, strain snc1, active compounds read low 1.02 | locus YBL061C, strain skt5, active compounds read low 0.993 | locus YBR009C, strain hhf1, active compounds read low 1.01 | locus YBR021W, strain FUR4, active compounds read low 0.976 | locus YBR023C, strain chs3, active compounds read low 0.989 | locus YBR171W, strain sec66, active compounds read low 0.985 | locus YBR229C, strain ROT2, active compounds read low 1.01 | locus YBR231C, strain swc5, active compounds read low 0.987 | locus YBR279W, strain paf1, active compounds read low 0.995 | locus YCL011C, strain gbp2, active compounds read low 0.999 | locus YCL016C, strain dcc1, active compounds read low 0.997 | locus YCL029C, strain bik1, active compounds read low 1.03 | locus YCL061C, strain MRC1, active compounds read low 0.995 | locus YCL069W, strain vba3, active compounds read low 0.964 | locus YCR088W, strain abp1, active compounds read low 0.979 | locus YDL005C, strain med2, active compounds read low 0.974 | locus YDL035C, strain GPR1, active compounds read low 1.02 | locus YDL040C, strain nat1, active compounds read low 0.99 | locus YDL074C, strain BRE1, active compounds read low 0.995 | locus YDL101C, strain DUN1, active compounds read low 1.02 | locus YDL134C, strain PPH21, active compounds read low 0.992 | locus YDL185W, strain tfp1, active compounds read low 1.04 | locus YDL192W, strain arf1, active compounds read low 1.02 | locus YDR001C, strain nth1, active compounds read low 0.981 | locus YDR069C, strain doa4, active compounds read low 1 | locus YDR101C, strain arx1, active compounds read low 1.01 | locus YDR137W, strain rgp1, active compounds read low 0.979 | locus YDR159W, strain sac3, active compounds read low 0.995 | locus YDR162C, strain NBP2, active compounds read low 1.03 | locus YDR195W, strain ref2 1.04 | locus YDR297W, strain sur2, active compounds read low 1.01 | locus YDR318W, strain mcm21, active compounds read low 1.02 | locus YDR334W, strain swr1, active compounds read low 0.956 | locus YDR335W, strain msn5, active compounds read low 0.981 | locus YDR388W, active compounds read low 1.01 | locus YDR392W, strain spt3, active compounds read low 0.978 | locus YDR502C, strain sam2, active compounds read low 1.03 | locus YEL003W, strain gim4, active compounds read low 0.982 | locus YEL037C, strain rad23, active compounds read low 0.973 | locus YEL061C, strain CIN8 (second series), active compounds read low 0.975 | locus YER015W, strain faa2, active compounds read low 1 | locus YER016W, strain bim1, active compounds read low 0.998 | locus YER110C, active compounds read low 1.02 | locus YER111C, strain swi4, active compounds read low 0.992 | locus YER155C, strain BEM2 (second series), active compounds read low 0.976 | locus YER155C, strain BEM2, active compounds read low 1.01 | locus YER167W, strain BCK2, active compounds read low 1 | locus YFR010W, strain ubp6, active compounds read low 0.966 | locus YGL078C, strain dbp3, active compounds read low 1.03 | locus YGL086W, strain mad1, active compounds read low 1 | locus YGL167C, strain pmr1, active compounds read low 0.983 | locus YGL173C, strain kem1, active compounds read low 0.983 | locus YGL227W, strain vid30, active compounds read low 0.993 | locus YGL240W, strain doc1, active compounds read low 0.99 | locus YGL248W, strain PDE1, active compounds read low 1.02 | locus YGL253W, strain hxk2, active compounds read low 0.994 | locus YGR078C, strain PAC10, active compounds read low 1.01 | locus YGR135W, strain pre9, active compounds read low 1.01 | locus YGR252W, strain gcn5, active compounds read low 0.981 | locus YHR013C, strain ard1, active compounds read low 0.956 | locus YHR027C, strain rpn1, active compounds read low 1 | locus YHR030C, strain SLT2, active compounds read low 1 and 0.963 | locus YHR079C, strain IRE1 (second series), active compounds read low 1.02 | locus YHR079C, strain IRE1, active compounds read low 0.98 | locus YHR094C, strain hxt1, active compounds read low 1.03 | locus YHR129C, strain ARP1, active compounds read low 1.01 | locus YHR142W, strain chs7, active compounds read low 0.97 | locus YHR200W, strain rpn10, active compounds read low 1.01 | locus YIL066C, strain RNR3, active compounds read low 1.01 | locus YIL073C, strain SPO22, active compounds read low 1.06 | locus YIL125W, strain kgd1, active compounds read low 1.04 | locus YIR030C, strain dcg1, active compounds read low 1.03 | locus YJL092W, strain hpr5, active compounds read low 0.999 | locus YJL095W, strain BCK1 (second series), active compounds read low 0.99 | locus YJL095W, strain BCK1, active compounds read low 1.02 and 0.987 | locus YJL115W, strain asf1, active compounds read low 0.976 | locus YJL129C, strain trk1, active compounds read low 1.01 | locus YJL134W, strain LCB3, active compounds read low 1 | locus YJL154C, strain vps35, active compounds read low 0.97 | locus YJL164C, strain tpk1, active compounds read low 0.983 | locus YJL166W, strain qcr8, active compounds read low 0.968 | locus YJL168C, strain set2, active compounds read low 1.03
